# Shown are actives, neighbours in structure and some others; about 3.9% of the full set was active somewhere.
# HIF activator: HIF pathway transcriptional activation. U2OS HRE-luciferase reporter, luminescence; normalized: DMSO 0%, desferrioxamine 100%. activation, % at 7.5 µM (by protocol). actives 0.32% (n = 300,000). AID 1910;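 active means mean activation of at least 10% of the iron chelator positive control signal, with at least half of replicates also reaching 10%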
# AHR activator: activators of human aryl hydrocarbon receptor | AHR-responsive luciferase reporter cells, luminescence | actives 2.5% (n = 320,000) | activation, % at 5 µM | P35869; in the data active means activation above about 47%;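 further: 0% = vehicle wells and 100% = reference agonist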
# PLC-beta3 inh: blocks human PLC-beta3 enzyme activity | Q01970 | Purified PLC-beta3, fluorogenic substrate, fluorescence | inhibition, % at 12.2 µM | actives 0.18% (n = 370,000) | AID 720704; in the data active means inhibition above about 11%;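 further: 0% = median of compound wells on plate and 100% = full blocker control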
# Target sequence (Q01970 whole entry, looked up): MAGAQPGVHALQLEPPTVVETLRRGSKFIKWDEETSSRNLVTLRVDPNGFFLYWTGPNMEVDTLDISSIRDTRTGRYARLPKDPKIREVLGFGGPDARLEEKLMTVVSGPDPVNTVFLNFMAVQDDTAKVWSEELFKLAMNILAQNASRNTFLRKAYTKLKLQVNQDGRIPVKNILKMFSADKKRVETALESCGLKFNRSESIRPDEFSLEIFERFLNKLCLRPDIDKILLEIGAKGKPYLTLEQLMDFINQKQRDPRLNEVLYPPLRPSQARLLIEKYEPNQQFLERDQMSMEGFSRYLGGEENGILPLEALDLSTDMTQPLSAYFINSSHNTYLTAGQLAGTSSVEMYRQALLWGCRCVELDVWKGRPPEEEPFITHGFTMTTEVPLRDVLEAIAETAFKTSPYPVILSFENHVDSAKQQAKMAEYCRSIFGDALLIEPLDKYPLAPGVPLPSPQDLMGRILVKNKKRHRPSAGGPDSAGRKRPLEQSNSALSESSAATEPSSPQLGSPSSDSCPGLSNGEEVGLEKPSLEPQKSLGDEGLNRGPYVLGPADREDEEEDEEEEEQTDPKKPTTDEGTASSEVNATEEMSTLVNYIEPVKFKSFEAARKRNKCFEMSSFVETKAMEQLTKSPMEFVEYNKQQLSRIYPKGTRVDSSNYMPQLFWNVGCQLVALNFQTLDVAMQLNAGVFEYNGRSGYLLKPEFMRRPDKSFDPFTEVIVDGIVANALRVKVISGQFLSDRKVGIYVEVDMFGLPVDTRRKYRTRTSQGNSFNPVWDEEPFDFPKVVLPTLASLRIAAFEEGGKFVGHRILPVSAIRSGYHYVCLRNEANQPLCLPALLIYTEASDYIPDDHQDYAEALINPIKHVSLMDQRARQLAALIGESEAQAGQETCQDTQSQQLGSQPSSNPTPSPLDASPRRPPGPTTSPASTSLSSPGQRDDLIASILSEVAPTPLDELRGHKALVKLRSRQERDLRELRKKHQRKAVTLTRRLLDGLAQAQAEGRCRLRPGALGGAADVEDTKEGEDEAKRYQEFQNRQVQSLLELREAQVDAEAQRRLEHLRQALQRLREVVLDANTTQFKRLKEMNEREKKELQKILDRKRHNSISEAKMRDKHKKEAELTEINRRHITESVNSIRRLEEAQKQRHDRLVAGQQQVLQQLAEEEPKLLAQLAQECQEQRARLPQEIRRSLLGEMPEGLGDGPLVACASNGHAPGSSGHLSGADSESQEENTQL
# HGIII-sPLA2 inh: Inhibits HGIII-sPLA2 liposome hydrolysis, primary screen; Q9NZ20; QFRET BODIPY PC-A2 liposome hydrolysis, fluorescence; inhibition, % at 12.2 µM; actives 0.56% (n = 370,000); AID 743126;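 active means inhibition above mean plus 3 SD of compounds lying within the high and low control bounds, cut at about 19% in these data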;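 further: 0% = median of test compound wells and 100% = no enzyme DMSO wells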
# PLC-gamma1 inh: PLC-gamma1 (human) inhibition, primary screen; AID 720700; purified PLC-gamma1, fluorogenic substrate, fluorescence; inhibition, % at 12.2 µM; actives 0.84% (n = 370,000); in the data active means inhibition above about 9.5%
# Yeast superoxide: caloric restriction mimetics inhibiting age-related superoxide in yeast; AID 2690; S. cerevisiae aged cells, superoxide DHE fluorescence; hits give low values; superoxide response (% of plate mean), % at 10 µM; actives 0.18% (n = 330,000);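 active means superoxide response under a set limit, about three screen SD below normal, cut at about 65% in these data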;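 further: yeast aged for seven days with compound at 30 °C before DHE staining; 100% = average MFI of all compound-treated wells on the plate with controls excluded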
# Starred values were filed as active, the others as inactive; i = inactive; nt = no result shown.
SMILES,HIF activator,AHR activator,PLC-beta3 inh,HGIII-sPLA2 inh,PLC-gamma1 inh,Yeast superoxide
CCCCN1CN2CCc3ccccc3C2CS1(=O)=O (configuration not stated),nt,nt,3,8,-2,nt
COc1ccc2nc(NC(=O)Nc3ccccc3)sc2c1,1,7,1,-32,3,92
NC(=O)N/N=C/c1ccc(-c2cccc(C(F)(F)F)c2)o1,2,78*,-17,5,-2,97
O=C(C1CCCN(S(=O)(=O)c2ccccc2[N+](=O)[O-])C1)N1CCN(Cc2ccccc2)CC1 (configuration not stated),nt,nt,1,-4,1,nt
O=C(O)Cc1ccc(N=Nc2c(O)c(C(=O)O)cc3ccccc23)cc1,3,30,-19,0,-9,103
COc1ccc(-c2cc3ccc(F)cc3cn2)cc1,nt,47*,-65,-4,-48,105
CCN(CC)Cc1cc(Nc2c3ccccc3nc3c4ccccc4n(C)c23)cc(CN(CC)CC)c1O,nt,nt,-464,21*,-352,nt
C=CCNC(=O)CN(C(=O)Cc1cccc(OC(F)(F)F)c1)c1cccc(Br)c1,nt,nt,4,-2,0,nt
O=C(Nc1cccc2nsnc12)c1ccc(-c2cccc(Cl)c2)o1,nt,52*,-189,-2,-179,103
O=C(N/N=C/c1cccc([N+](=O)[O-])c1)c1cnccn1,0,54*,5,1,5,94
Cc1cccc(C)c1NC(=O)CNC(=O)C1CC(=O)N(Cc2ccccc2)C1 (configuration not stated),0,0,-2,3,1,102
COc1cc(NC(=O)CSc2nnnn2Cc2ccc3c(c2)OCO3)cc(OC)c1,-2,71*,-3,0,5,93
NC(=O)N/N=C/c1cn(-c2ccccc2)nc1-c1cccs1,1,33,-12,-6,-6,93
Cc1ccc(Nc2nc(-c3ccc(F)cc3)cs2)nc1,2,nt,-9,9,-17,98
Cc1cc(/C=N/n2c(COc3ccccc3C)nc3ccccc3c2=O)c(O)c([N+](=O)[O-])c1,7,13,-1,8,0,92
COC(=O)CN1CCN(C(=O)c2csc(-c3ccccc3)n2)CC1,nt,nt,-11,-6,-8,nt
CCCc1nc2cc3c(cc2[nH]1)n(C)c(=O)n3C,0,75*,-337,17,-254,106
CCc1nc(SCC(=O)NCCc2ccccc2)c2oc3ccccc3c2n1,0,2,1,5,-1,87
CN(C)c1ccc(C(O)Cc2nc3ccccc3n2C)cc1 (configuration not stated),-3,60*,-178,8,-123,103
O=C(NC(=S)N1CCN(c2ccccn2)CC1)c1ccccc1,0,-1,0,6,1,105
COc1ccc(OC)c(S(=O)(=O)NCc2cc(-c3ccccc3)no2)c1,1,51*,-5,-5,1,107
O=C(N/N=C/c1ccco1)c1cccc(NC(=O)c2cccc(Cl)c2)c1,1,55*,-5,2,3,79
COC(=O)[C@]12C[C@H](CC(=O)NCCCN3CCCC3=O)C(=O)N(Cc3cccc4ccccc34)C1=C[C@H](C1CCCC1)O[C@@H]2C,nt,nt,1,-21,1,nt
Clc1ccccc1N1CCN(C2=Nc3ccccc3Sc3ccccc32)CC1,nt,nt,0,-4,-1,nt
C/C(=N\NC(=O)c1cc2c(s1)CCC(C)C2)c1ccc[nH]1 (configuration not stated),nt,40,-52,11,-50,116
SMILES,HIF activator,AHR activator,PLC-beta3 inh,HGIII-sPLA2 inh,PLC-gamma1 inh,Yeast superoxide
COc1ccc(C(=O)NNC(=S)NC(=O)c2cccc([N+](=O)[O-])c2)cc1,0,2,-6,4,1,135
CC(=O)c1c(C)[nH]c(C(=O)Nc2ccc(Cl)c(S(=O)(=O)N3CCOCC3)c2)c1C,0,49*,-3,-7,0,103
CCNc1nc(N)c([N+](=O)[O-])c(Nc2cccc(Cl)c2)n1,nt,nt,3,-4,4,nt
Cc1cc2oc(=O)cc(CN3CCc4ccccc43)c2cc1Cl,-21,50*,-13,-1,-10,105
COc1ccccc1NC(=O)c1cc2ccccc2o/c1=N\O,2,67*,-9,7,-6,96
O=C(c1ccccc1)c1c2c(cc3sc4ccccc4[n+]13)-c1cccc3cccc-2c13,nt,54*,-260,23*,-265,117
COc1ccc2nc(/N=C/c3c(C)[nH]n(-c4ccc(C)cc4)c3=O)sc2c1,0,52*,2,-2,1,96
COc1cc(OC)cc(-c2sc3ccc(OC)cc3c2C#CCO)c1,nt,49*,-41,-7,-25,86
Cc1ccnc(NC(=O)/C=C/c2ccccc2Cl)c1,0,16,-31,-2,-21,99
CCCc1nc2ccccc2c(=O)n1/N=C/c1c(C)[nH]n(-c2ccc(C)cc2)c1=O,0,59*,-149,-4,-16,108
COc1ccc(O)c(/C=N/NC(=O)c2cccc(N3CCCC3=O)c2)c1,7,4,-15,1,-7,91
Cc1nc(CSc2ccc(Cl)cc2)cc(NCc2ccccc2)n1,0,-1,-3,-21,7,98
COc1cccc(/C=N/NC(=O)CC(C)O)c1OC/C=C/c1ccccc1 (configuration not stated),-1,nt,-48,-16,-30,106
COc1ccc(-c2cc3cc(F)ccc3cn2)cc1,nt,51*,-32,2,-23,96
CCOC(=O)c1sc(NCc2ccco2)c(-c2nc3ccccc3s2)c1N,1,62*,-127,11,-96,98
Cc1nn(C)c(C(=O)NC(=S)Nc2ccccc2O)c1Cl,-1,54*,-7,8,2,98
O=C(NCCCn1ccnc1)c1ccncc1,0,9,-1,0,-3,101
O=C(C[n+]1ccc2ccccc2c1)Nc1cc(C(F)(F)F)ccc1Cl,0,26,-6,-72,-5,59*
O=C(OCc1cc(=O)n2ccsc2n1)c1ccccc1O,nt,0,-7,4,-3,107
O=C(Nc1ccccc1-c1nc2ccccc2[nH]1)c1ccc(N2C(=O)CCC2=O)cc1,0,49*,-23,-3,-16,95
O=C(O)Cc1sc(Nc2cccc3ccccc23)nc1-c1ccc(Cl)cc1,0,56*,-32,0,-25,106
Cc1ccc(S(=O)(=O)Oc2ccc(/C=C3/N=C(c4ccccc4)OC3=O)cc2)cc1,0,1,1,-24,1,88
C/C(=N\Nc1ccccn1)c1ccc2c(c1)OCO2,3,59*,-1,1,2,105
COc1ccc(C2COC(=O)C2=N)c(NC(=O)c2ccc(Cl)cc2)c1 (configuration not stated),-15,76*,-21,0,-19,85
CN1C(=O)/C(=C/c2ccccc2OCc2ccc(F)cc2)N(C)C1=S,0,78*,3,-7,7,106
